Drawing on PubChem BioAssay AID540303 (National Center for Advancing Translational Sciences (NCATS), 2011), this text covers Potency for 66 compounds.

In all, about 330,000 compounds went through this assay and about 1,000 (0.3%) were called active. Another 3% or so got no clear call; they are omitted. The call rests on the fitted dose curve; in most records, active means well fitted inhibition curve with a large enough effect; inconclusive means small, poorly fitted or top-dose-only effect; inactive means no such curve, though single readings can be large or run the other way; tested in mouse RAW 264.7 cells. The entries come from a sample that favours actives as a whole. Entries that show only a call come without a potency.
Potency means the concentration at half of the fitted maximal effect.

This experiment can be described thus: qHTS for Inhibitors of Cell Surface uPA Generation. Further: nearly all actives have a fitted effect of over 55% in size. Particulars: cell surface uPA generation assay; series mostly up to 38.3 µM. The method, boiled down:
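Using RAW 264.7 macrophages, the screen measures whether compounds keep cellular ATP up by preventing uPA-driven LF translocation. Treatment lasted 24 h at 37 C, with a final top concentration of 38.3 uM, and luminescence was the readout.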
A general note: qHTS replaces the single test concentration by a dilution series.
With `COc1cc(SC)ccc1C(=O)NCCOc1ccccc1Cl`, the Potency result is “inactive”.
`CCCN(CCC)S(=O)(=O)c1cc2c(cc1Br)CCN2C(=O)CC`: the Potency result was “inactive”.
Consider `CCCNC(=O)c1onc(CSc2ccc(F)cc2)c1C(=O)NC(C)C`, for which the Potency result is “inactive”.
`O=C1/C(=C\c2ccc(O)cc2)CCC1CNc1ccc(Cl)cc1` (stereo unspecified): the Potency entry is “inactive”.
With `COc1cc(C(=O)CCc2ccc3c(c2)OCO3)cc(OC)c1OC`, the Potency entry was “inactive”.
Regarding `CC(NC(=O)CCC(=O)N1CCN(S(=O)(=O)c2ccc(Cl)cc2)CC1)c1ccccc1` (stereo unspecified), the Potency result is “inactive”.
Turning to `Cc1cccc(-n2ncc(Cl)c(Cl)c2=O)c1`, the Potency was 10000 nM (active).
`O=C(CC(=O)c1cccnc1)c1ccccc1`: the Potency result was “inactive”.
As to `Cn1c(CCN2CCCCCC2)nc2cc(NC(=O)Nc3ccccc3)ccc21`, the Potency result is “inactive”.
`COc1ccc(-c2cc3ncccc3cn2)cc1`: the Potency was 10000 nM (active).
`NC(=O)Nc1ccc(C(=O)OCC(=O)NC2CCCc3ccccc32)cc1` (stereo unspecified): the Potency result is “inactive”.
For `C=CCNc1cnn(-c2ccc(C)cc2)c(=O)c1Cl`, the Potency entry is “inactive”.
On to `COc1ccc(CNc2nc(NCc3ccc(OC)cc3)c3ncn(C4CCCC4)c3n2)cc1`, for which the Potency was 1410 nM (active).
As for `CC(C)(C)c1nnc2sc(SCC(O)=C(C#N)c3nc4ccccc4[nH]3)nn2c1=O`, the entry is “inactive”; as for `CC(C)OC(=O)c1ccc(NCc2cc(O)ccc2O)cc1Cl`, “inactive”; as for `CN(C(=O)CSc1nncc2ccccc12)C1CCCCC1`, “inactive”.
In the case of `COn1c(-c2ccc(Cl)cc2Cl)nc2ncccc21`, the Potency result was “inactive”.
Regarding `CC(=O)OCC(=O)C1(O)CCC2C3CC(C)C4=CC(=O)CCC4(C)C3C(O)CC21C` (stereo unspecified), the Potency result is “inactive”.
Turning to `COc1cccc(CNC(=O)c2nnn(CC(=O)Nc3cc(Cl)ccc3C)c2N)c1`, the Potency result was “inactive”.
As to `NC(=O)c1ncn([C@@H]2O[C@H](CNCc3cnc(N4CCOCC4)s3)[C@@H](O)[C@H]2O)n1`, the Potency entry was “inactive”.
In the case of `OCCCNc1nccc(-c2cc(Nc3cccc(Cl)c3)ncn2)n1`, the Potency is 1580 nM (active).
Consider `CCN(CC)S(=O)(=O)c1cccc(NC(=O)c2ccc(S(=O)(=O)N3CCCC3)cc2)c1`, for which the Potency result was “inactive”.
Take `O=C(Nc1ccccc1)Oc1cccc2cccnc12`: the Potency result is “inactive”.
As to `COC(=O)c1ccc(NCc2cc(O)ccc2O)cc1`, the Potency result is “inactive”.
With `OCCCNc1nc(-c2ccccc2)c2cc(Cl)ccc2n1`, the Potency entry was “inactive”.
For the compound `C=CCOC(=O)N1CCC2CC1c1cc(-c3ccc(OC)cc3)ccc12` (stereo unspecified), the Potency entry is “inactive”.
On to `C[C@H](NC(=O)[C@@H]1Cc2ccccc2CN1C(=O)OC(C)(C)C)C(=O)NC1CCCC1`, for which the Potency result is “inactive”.
Take `O=C(CNC(=O)[C@@H]1Cc2ccccc2CN1)NC1CCCCC1`: the Potency entry was “inactive”.
Take `Cc1ccc2c(c1)C1CN(C)CCC1N2S(=O)(=O)c1ccc(Oc2ccc([N+](=O)[O-])cc2)cc1` (stereo unspecified): the Potency is 8910 nM (active).
As for `CCN(CC)S(=O)(=O)c1ccc(-c2cn3ccc(C)cc3n2)cc1`, the Potency result was “inactive”.
In the case of `Oc1ccc(Br)cc1C=Nc1ccc2[nH]ncc2c1`, the Potency result is “inactive”.
The same measure for `COc1ccc(S(=O)(=O)N2C[C@H]3CON(C)[C@H]3C[C@H]2c2cccc(Br)c2)cc1`: “inactive”; for `COc1ccc(C(=O)O/N=C(\N)c2ccccn2)cc1[N+](=O)[O-]`: “inactive”; for `COc1ccc(C(=O)NC2=NCCS2)c(OC)c1`: “inactive”.
In the case of `O=C(NN=CC=Cc1ccccc1)C(O)C(O)C(=O)NN=CC=Cc1ccccc1` (stereo unspecified), the Potency result is “inactive”.
Take `CC1CCN(c2ccc(C(=O)NCc3ccc4c(c3)OCO4)cc2[N+](=O)[O-])CC1`: the Potency result is “inactive”.
As to `CCN1CCN(CCNC(=O)c2ccc(/C=C3/Sc4ccccc4N(Cc4cccc(C)c4)C3=O)cc2)CC1`, the Potency is 6310 nM (active).
Take `CCCCOc1ccc(CSC(=N)N)cc1[N+](=O)[O-]`: the Potency entry was “inactive”.
Take `Oc1ccc(Br)cc1/C=N/Nc1ccccn1`: the Potency was 2820 nM (active).
For `COc1ccc(-c2cn3ccc(C)cc3n2)cc1`, the Potency was 1000 nM (active).
Consider `O=C(NCCc1ccccc1)c1cccc(NC(=O)c2ccccc2)c1`, for which the Potency entry was “inactive”.
As for `Nc1ncnc2c1cnn2C1CC(O)C(CO)O1` (stereo unspecified), the Potency result was “inactive”.
`C=CCN(C(=O)Nc1ccc2c(c1)nc(C)n2C)c1ccccc1`: the Potency entry was “inactive”.
As for `O=C(/C=C\c1ccc2c(c1)OCO2)NC1(C(=O)Nc2ccc3c(c2)OCCO3)CCCCC1`, the Potency result was “inactive”.
Take `C[C@]12CCC(=O)C=C1C=CC1C2CC[C@@]2(C)C1CC[C@@]21CCC(=O)O1` (stereo partly specified): the Potency result is “inactive”.
As for `CC(NC(=O)c1ccccc1)C(=O)Nc1ccccc1` (stereo unspecified), the Potency result was “inactive”.
Consider `CC(C)Cn1cnc2c(SCc3ccc(Cl)cc3)nc(N)nc21`, for which the Potency entry is “inactive”.
In the case of `Nc1ccc2c(c1)C(=Cc1cccnc1)c1ccccc1-2`, the Potency result was “inactive”.
`COc1ccc(/C=C/C(=O)OCC(=O)N2CCN(S(=O)(=O)c3ccc(C)cc3C)CC2)cc1OC`: the Potency result was “inactive”.
As to `Cc1cc(C)c(C=NNc2nc3c([nH]2)c(=O)n(C)c(=O)n3C)c(C)c1`, the Potency result was “inactive”.
In the case of `Oc1ccc(/C=N/Nc2ccc(C(F)(F)F)cn2)cc1O`, the Potency entry is “inactive”.
Regarding `Cc1ccc(C(=O)O/N=C(\N)c2ccccn2)cc1Cl`, the Potency is 8910 nM (active).
Regarding `O=C(NCc1cccc(C(F)(F)F)c1)c1cccc(S(=O)(=O)N2CCN(Cc3ccccc3)CC2)c1`, the Potency result is “inactive”.
`CCOc1cccc(SCc2noc(C(=O)NC(C)C)c2C(=O)O)c1`: the Potency result is “inactive”.
Consider `CN(c1ccc2nc3ccccc3c(=O)n2n1)C1CCCCC1`, for which the Potency is 794 nM (active).
On to `NN=C(NN=Cc1ccccc1)c1ccccc1`, for which the Potency result is “inactive”.
`O=C(NCCCN1CCOCC1)c1ccc2c(c1)N(Cc1cccc(F)c1)C(=O)c1ccccc1S2`: the Potency entry was “inactive”.
`Clc1ccc(-c2cc(-c3ccccn3)on2)c(Cl)c1`: the Potency is 891 nM (active).
Regarding `CCc1nc(Nc2ccc(NC(C)=O)cc2)c2oc3ccccc3c2n1`, the Potency entry was “inactive”.
As for `O=c1ccn([C@@H]2O[C@H](CNS(=O)(=O)c3cc4ccccc4s3)[C@@H](O)[C@H]2O)c(=O)[nH]1`, the Potency entry is “inactive”.
Consider `Cc1ccc(-c2cn3cc(C)ccc3n2)cc1`, for which the Potency result is “inactive”.
`O=C(NCc1ccc2c(c1)OCO2)c1cc([N+](=O)[O-])ccc1N1CCOCC1`: the Potency is 2820 nM (active).
Regarding `O=C(Cn1cnc2c(OCc3ccccc3)ncnc21)NCc1nc2ccccc2[nH]1`, the Potency entry is “inactive”.
Take `Cn1cc(C2OC(=O)c3ccccc32)c2ccccc21` (stereo unspecified): the Potency result was “inactive”.
As to `O=C1c2ccccc2C(=O)N1Cc1cc(-c2ccccc2Cl)no1`, the Potency entry is “inactive”.
With `O=c1c2ccccc2ncn1CCc1ccncc1`, the Potency result is “inactive”.
